# Screening data as filed in PubChem BioAssay.
# Only a selection was taken, and hits are over-represented in it overall.
# miR122 inh = raises miR-122 sensor activity in Huh7 cells; Huh7 psiCHECK-miR122 Renilla luciferase sensor, 48 h; activation, % at 12.5 µM; AID 623901; actives 0.14% (n = 340,000);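 active means mean activation of 30% or more, with every replicate also reaching 30%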;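 further: 0% = median of neutral control wells and 100% = median of positive control wells; higher luciferase signal means stronger suppression of miR-122 activity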
# Starred values were filed as active, the others as inactive.
SMILES,miR122 inh
C[C@@H]1CN([C@@H](C)CO)S(=O)(=O)c2ccc(-c3cccnc3)cc2O[C@@H]1CN(C)Cc1ccccn1,2
CNC[C@H]1Oc2ncc(C#CCC3CCCC3)cc2C(=O)N([C@H](C)CO)C[C@H]1C,4
CN1C(=O)c2cc(NC(=O)Cc3cccs3)ccc2OC[C@@H]2O[C@H](CC(=O)NCC3CCCCC3)CC[C@@H]21,-154
C[C@H](CO)N1C[C@H](C)[C@H](CN(C)C(=O)Cc2ccccn2)Oc2ncc(-c3cccc(C(=O)N(C)C)c3)cc2C1=O,-5
CN(C)C(=O)c1ccc(-c2ccc([C@H]3[C@@H](CO)N4CCCCN(C(=O)C5CCCC5)C[C@@H]34)cc2)cc1,30*
COCC#Cc1ccc2c(c1)O[C@@H](CN(C)C(C)=O)[C@H](C)CN([C@@H](C)CO)S2(=O)=O,-6
C[C@@H]1CN([C@H](C)CO)S(=O)(=O)c2ccc(C#CCN(C)C)cc2O[C@H]1CN(C)CC1CCCC1,-22
C[C@H]1CN([C@@H](C)CO)S(=O)(=O)c2ccc(-c3ccc(C(=O)N(C)C)cc3)cc2O[C@H]1CN(C)C(=O)C1CCOCC1,7
CCCC#Cc1cnc2c(c1)C(=O)N([C@@H](C)CO)C[C@H](C)[C@@H](CN(C)C(=O)Cc1ccccc1)O2,-6
CC(C)CC#Cc1cnc2c(c1)C(=O)N([C@@H](C)CO)C[C@@H](C)[C@H](CN(C)Cc1ccc(F)cc1)O2,6
C[C@@H]1CN([C@H](C)CO)S(=O)(=O)c2ccc(-c3ccncc3)cc2O[C@H]1CN(C)Cc1ccccc1,-8
C[C@H](CO)N1C[C@H](C)[C@H](CN(C)Cc2ccncc2)Oc2ncc(-c3cccc(F)c3)cc2C1=O,-4
C[C@@H]1CN([C@@H](C)CO)S(=O)(=O)c2ccc(-c3ccccc3)cc2O[C@@H]1CN(C)C(=O)c1ccc2c(c1)OCO2,44*
CC(C)CC#Cc1cnc2c(c1)C(=O)N([C@H](C)CO)C[C@@H](C)[C@@H](CN(C)C(=O)Nc1cc(F)ccc1F)O2,10
COc1cccc(-c2ccc3c(c2)O[C@H](CN(C)C(=O)C2CCCCC2)[C@H](C)CN([C@H](C)CO)S3(=O)=O)c1,-15
CCCC#Cc1ccc2c(c1)O[C@@H](CN(C)C(=O)c1cccnc1)[C@H](C)CN([C@@H](C)CO)S2(=O)=O,-18
CCC(=O)Nc1ccc2c(c1)OC[C@@H](C)N(C(=O)c1ccncc1)C[C@@H](C)[C@H](OC)CN(C)C2=O,1
CCCC(=O)Nc1ccc2c(c1)C(=O)N(C)[C@@H]1CC[C@H](CC(=O)NCCN3CCCCC3)O[C@H]1CO2,50*
C[C@H]1CN([C@@H](C)CO)C(=O)c2cc(C#Cc3cccnc3)cnc2O[C@@H]1CN(C)S(C)(=O)=O,-1
C[C@@H]1CN([C@H](C)CO)S(=O)(=O)c2ccc(C#CC3CCCC3)cc2O[C@@H]1CN(C)CC1CC1,-6
CCC1=Nc2cc(C(=O)NCc3ccco3)ccc2Sc2ccc(C)cc21,-119
COc1ccc(-c2ccc3c(c2)O[C@H](CN(C)C(=O)c2ccccc2F)[C@@H](C)CN([C@@H](C)CO)S3(=O)=O)cc1,-2
COCC#Cc1cnc2c(c1)C(=O)N([C@@H](C)CO)C[C@@H](C)[C@H](CN(C)S(=O)(=O)c1cccc(OC)c1)O2,1
COc1ccc(NC(=O)COC(=O)CCCc2c[nH]c3ccccc23)cc1,36*
Oc1ccccc1/C=N/Nc1nc2ccccc2o1,48*
SMILES,miR122 inh
C[C@@H]1CN([C@@H](C)CO)C(=O)c2cc(Br)cnc2O[C@@H]1CN(C)C(=O)CN1CCOCC1,5
C[C@H]1CN([C@@H](C)CO)S(=O)(=O)c2ccc(C#Cc3cccnc3)cc2O[C@@H]1CN(C)CC1CCOCC1,-3
C[C@@H]1CN([C@H](C)CO)C(=O)c2cc(-c3ccc(F)cc3)cnc2O[C@H]1CN(C)C(=O)c1ccccn1,6
CCC(=O)Nc1ccc2c(c1)OC[C@@H](C)N(CCC(F)(F)F)C[C@H](C)[C@@H](OC)CN(C)C2=O,1
CC(=O)N(C)C[C@@H]1Oc2cc(C#CC3CCCCC3)ccc2S(=O)(=O)N([C@@H](C)CO)C[C@@H]1C,3
C[C@@H]1CN([C@H](C)CO)C(=O)c2cc(-c3ccc(C(=O)N(C)C)cc3)cnc2O[C@@H]1CN(C)Cc1ccc(C(=O)O)cc1,6
C[C@@H]1CN([C@@H](C)CO)C(=O)c2cccc(NC(=O)Nc3ccccc3)c2O[C@H]1CN(C)Cc1ccc(C(F)(F)F)cc1,-115
C[C@@H]1CN([C@@H](C)CO)S(=O)(=O)c2ccc(-c3cccc(C#N)c3)cc2O[C@@H]1CN(C)C(=O)Nc1ccccc1F,-28
CCCC#Cc1ccc2c(c1)O[C@H](CN(C)C(=O)NCCC)[C@H](C)CN([C@@H](C)CO)S2(=O)=O,-10
C[C@@H]1CN([C@@H](C)CO)C(=O)c2cc(NC(=O)NC3CCCCC3)ccc2O[C@@H]1CN(C)C(=O)Nc1ccc2c(c1)OCO2,32*
CC(C)C#Cc1ccc2c(c1)O[C@@H](CN(C)Cc1ccncc1)[C@H](C)CN([C@H](C)CO)S2(=O)=O,-3
CSc1cccc(NS(=O)(=O)c2cc(Br)cnc2N)c1,-106
COc1ccc(/C=N/NC(=O)COc2ccccc2-c2ccccc2)cc1,-129
C[C@H]1CN([C@@H](C)CO)C(=O)c2cc(-c3ccccc3F)cnc2O[C@@H]1CN(C)Cc1ccccc1F,7
COCC(=O)Nc1ccc2c(c1)C(=O)N(C)[C@@H]1CC[C@H](CC(=O)NCCCN(C)C)O[C@H]1CO2,45*
Cc1noc(C)c1NC(=O)N(C)C[C@H]1Oc2cc(C#CCC(C)C)ccc2S(=O)(=O)N([C@H](C)CO)C[C@H]1C,-45
C[C@H]1CN([C@@H](C)CO)C(=O)c2cc(Br)cnc2O[C@H]1CN(C)Cc1ccc2c(c1)OCO2,12
CN1C(=O)c2cc(NC(=O)c3cccc(F)c3)ccc2OC[C@H]2O[C@H](CC(=O)N3CCc4ccccc4C3)CC[C@H]21,37*
COCC#Cc1ccc2c(c1)O[C@H](CN(C)C(=O)COC)[C@H](C)CN([C@H](C)CO)S2(=O)=O,13
CO[C@@H]1CN(C)C(=O)c2cc(NC(=O)NC(C)C)ccc2OC[C@H](C)N(C(=O)NC(C)C)C[C@H]1C,1
C[C@H]1CN([C@@H](C)CO)C(=O)c2cc(/C=C/c3ccccc3)cnc2O[C@H]1CN(C)C(=O)Cc1ccccn1,1
CCCC#Cc1ccc2c(c1)O[C@H](CN(C)C(=O)CC)[C@H](C)CN([C@H](C)CO)S2(=O)=O,1
CCCC#Cc1cnc2c(c1)C(=O)N([C@@H](C)CO)C[C@H](C)[C@@H](CN(C)Cc1cccnc1)O2,3
C[C@H](CO)N1C[C@H](C)[C@@H](CN(C)C)Oc2cc(-c3ccc(C(=O)N(C)C)cc3)ccc2S1(=O)=O,1
C[C@H](CO)N1C[C@H](C)[C@@H](CN(C)C(=O)c2ccccn2)Oc2cc(C#CCC3CCCC3)ccc2S1(=O)=O,-46
C[C@@H]1CN([C@H](C)CO)S(=O)(=O)c2ccc(-c3ccncc3)cc2O[C@H]1CN(C)Cc1ccccn1,-3
Cc1ccc(C2CC(C(F)(F)F)n3nc(C(=O)NCc4ccco4)cc3N2)cc1 (stereo unspecified),41*
Cc1cc(C)cc(NC(=O)c2ccc(CSc3nnc(C)s3)cc2)c1,34*
